For seven compounds, Potency and outcome results are on record in PubChem BioAssay (Tox21).

Unmarked numbers belong to inactive results. Inconclusive results are not listed. Active and inactive are the calls of the source. Unless noted, calls follow the shape of the dose curve; as a rule, active = well fitted curve in the direction sought with a large enough effect in the repeat runs; inconclusive = weak or mixed curves; inactive = no such curve, though single readings can be large; an effect the other way counts as inactive or inconclusive.

Assay [1] in a line: qHTS assay for small molecule agonists of the p53 signaling pathway (AID 651631; calls by dose curve; also: nearly all actives have a fitted effect of over 15% in size). Summed up: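 HCT-116 cells carrying a stable p53 response element–beta-lactamase reporter were plated, rested 5 h at 37 °C, then exposed to compound in DMSO for 16 h at 37 °C; reporter activity was read as FRET substrate fluorescence after 2 h at room temperature.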
Assay [2] can be described thus: qHTS assay for small molecules that induce genotoxicity in human embryonic kidney cells expressing luciferase-tagged ATAD5 (AID 651632). Also: nearly all actives have a fitted effect of over 15% in size. Summed up:
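ATAD5-luc HEK293T, 2,000 cells/well; cpd or DMSO pin-transferred; 16 hr, 37C/5% CO2; Amplite 30 min RT; luminescence.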
Background: In qHTS, concentration-response curves come from the screen itself.

Assay [3] is described as follows: qHTS assay for small molecule agonists of the p53 signaling pathway - cell viability (AID 651633; calls by dose curve; also: nearly all actives have a fitted effect of over 30% in size). The method in brief: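 Viability counter-read: CellTiter-Glo luminescence (30 min, room temperature) in the same p53RE-bla plates. These plates had been exposed to compounds for 16 h at 37 C.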
Assay [4] can be described thus: qHTS assay for small molecules that induce genotoxicity in human embryonic kidney cells expressing luciferase-tagged ATAD5 - cell viability (AID 651634; calls by dose curve; also: nearly all actives have a fitted effect of over 25% in size; also: potency is read from the fitted curve at half-maximal effect). Summed up: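 Fluorescence from CellTiter-Fluor, reporting protease activity within live cells, served as the viability read-out. HEK293T cells carrying luciferase-tagged ATAD5 had been treated with compound for 15.5 hr at 37C.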

Assay [5] in a line: qHTS assay for small molecule disruptors of the mitochondrial membrane potential - cell viability (AID 720634; calls by dose curve;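 also: human HepG2 liver cancer cells; nearly all actives have a fitted effect of over 20% in size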). The method in brief: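 Cells: HepG2, 2,000/well, attached overnight. Compound 1 hr, 37 C/5% CO2. +m-MPI dye, +CellTiter-Glo 30 min RT. Readout: luminescence (ATP).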
Assay [6] in a line: qHTS assay for small molecule disruptors of the mitochondrial membrane potential (AID 720635). The method in brief:
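Mitochondrial membrane potential tracked with Mito-MPS dye, red aggregates (ex 540/em 590 nm) against green monomers (ex 490/em 535 nm). Compound treatment 1 hr at 37C, dye 30 min in HepG2.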

Assay [7] can be described thus: qHTS assay to test for compound auto fluorescence at 590 nm (red) in HepG2 cells (AID 720674). The method in brief: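 We screened compounds on adherent HepG2 cells, incubating them for an hour at 37 C in 5% CO2 before reading emission at 590 nm under 540 nm excitation; values reflect equivalence to Rose Bengal sodium fluorescence.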
Assay [8] in a line: qHTS assay to test for compound auto fluorescence at 535 nm (green) in HepG2 cells (AID 720675).
A short description of assay [9]: qHTS assay to test for compound auto fluorescence at 460 nm (blue) in HEK293 cells (AID 720678). The method in brief: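 Cells were seeded and left to adhere for 4-5 hr at 37C. Compounds were then pin-transferred. After an overnight incubation at 37C under 5% CO2, intrinsic fluorescence at 405/460 nm was measured and referenced to triamterene.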
Assay [10] can be described thus: qHTS assay to test for compound auto fluorescence at 590 nm (red) in HEK293 cells (AID 720679). Summed up: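 Each well held 2,000 HEK293 cells in medium containing 10% dialyzed FBS. Following 4-5 hr attachment at 37C, 23 nL test compound or DMSO was added; plates sat overnight, and red fluorescence (540/590nm) was recorded.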
Assay [11] in a line: qHTS assay to test for compound auto fluorescence at 535 nm (green) in HEK293 cells (AID 720680).
Assay [12] is described as follows: qHTS assay to test for compound auto fluorescence at 460 nm (blue) in HEK293 cell free culture (AID 720681). Summed up:
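Blue fluorescence (Ex 405/Em 460 nm, triamterene-equivalent) was read immediately after pin transfer of compound or DMSO into medium (DMEM, 10% FBS) without cells.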

Assay [13] can be described thus: qHTS assay to test for compound auto fluorescence at 535 nm (green) in HEK293 cell free culture (AID 720682). The method in brief: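 Read-out: 485/535 nm fluorescence intensity, calibrated against fluorescein. Medium only (DMEM + 10% FBS, no cells); test compound or DMSO vehicle added by pintool before plate reading.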
A short description of assay [14]: qHTS assay to test for compound auto fluorescence at 590 nm (red) in HEK293 cell free culture (AID 720683). The method in brief:
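Red-channel autofluorescence of compounds in culture medium (DMEM, 10% FBS), no cells, measured at 540/590 nm. Rose Bengal sodium is the reference fluorophore for equivalence.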

A short description of assay [15]: qHTS assay to test for compound auto fluorescence at 590 nm (red) in HepG2 cell free culture (AID 720684). Summed up: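 Plate contents were MEM with 10% FBS plus test compound or DMSO, no cells. Fluorescence was recorded with 540 nm excitation and 590 nm emission.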
The nature of assay [16]: qHTS assay to test for compound auto fluorescence at 460 nm (blue) in HepG2 cell free culture (AID 720685). Summed up:
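Compound (23 nL) or DMSO pinned into cell-free MEM with 10% FBS; blue fluorescence read at 405/460 nm excitation/emission, expressed as auto-fluorescence equivalency to triamterene.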

Assay [17] can be described thus: qHTS assay to test for compound auto fluorescence at 460 nm (blue) in HepG2 cells (AID 720687). The method in brief:
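Blue-channel autofluorescence (Ex/Em 405/460 nm, triamterene-equivalent) was measured after 1 hr compound exposure at 37 C, 5% CO2. Cells were HepG2, plated overnight at 37 C in MEM plus 10% FBS.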

The target in assay [18] is Glucocorticoid receptor (Homo sapiens) (UniProt P04150). Nature of the assay: qHTS assay to identify small molecule agonists of the glucocorticoid receptor (GR) signaling pathway (AID 720691; active = well fitted activation curve with a large enough effect in the signal ratio in the repeat runs, not every such curve was filed as active; the % refers to the signal ratio). The conditions noted are these: GR-bla HeLa, beta-lactamase reporter ratio, 18 h; activation: at 62.4 µM (top of the series) unless noted. Summed up:
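Fluorescence intensity from LiveBLAzer B/G FRET substrate (2 h, room temperature) reports beta-lactamase expression driven by the glucocorticoid response element in GR-bla HeLa cells after 18 h compound exposure at 37 C.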

Assay [19] in a line: qHTS assay to test for compound auto fluorescence at 535 nm (green) in HepG2 cell free culture (AID 720686).
The target in assay [20] is Glucocorticoid receptor (Homo sapiens) (UniProt P04150). Nature of the assay: qHTS assay to identify small molecule antagonists of the glucocorticoid receptor (GR) signaling pathway (AID 720692; active = well fitted inhibition curve with a large enough effect in the signal ratio in the repeat runs, not every such curve was filed as active; the % refers to the signal ratio). Summed up:
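HeLa GR-bla cells; cmpd + dex 5 nM final, 18 h 37 C; LiveBLAzer B/G FRET substrate 2 h RT; fluorescence intensity read. Antagonist mode, qHTS.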

Glucocorticoid receptor (Homo sapiens), sequence (P04150 whole entry, looked up): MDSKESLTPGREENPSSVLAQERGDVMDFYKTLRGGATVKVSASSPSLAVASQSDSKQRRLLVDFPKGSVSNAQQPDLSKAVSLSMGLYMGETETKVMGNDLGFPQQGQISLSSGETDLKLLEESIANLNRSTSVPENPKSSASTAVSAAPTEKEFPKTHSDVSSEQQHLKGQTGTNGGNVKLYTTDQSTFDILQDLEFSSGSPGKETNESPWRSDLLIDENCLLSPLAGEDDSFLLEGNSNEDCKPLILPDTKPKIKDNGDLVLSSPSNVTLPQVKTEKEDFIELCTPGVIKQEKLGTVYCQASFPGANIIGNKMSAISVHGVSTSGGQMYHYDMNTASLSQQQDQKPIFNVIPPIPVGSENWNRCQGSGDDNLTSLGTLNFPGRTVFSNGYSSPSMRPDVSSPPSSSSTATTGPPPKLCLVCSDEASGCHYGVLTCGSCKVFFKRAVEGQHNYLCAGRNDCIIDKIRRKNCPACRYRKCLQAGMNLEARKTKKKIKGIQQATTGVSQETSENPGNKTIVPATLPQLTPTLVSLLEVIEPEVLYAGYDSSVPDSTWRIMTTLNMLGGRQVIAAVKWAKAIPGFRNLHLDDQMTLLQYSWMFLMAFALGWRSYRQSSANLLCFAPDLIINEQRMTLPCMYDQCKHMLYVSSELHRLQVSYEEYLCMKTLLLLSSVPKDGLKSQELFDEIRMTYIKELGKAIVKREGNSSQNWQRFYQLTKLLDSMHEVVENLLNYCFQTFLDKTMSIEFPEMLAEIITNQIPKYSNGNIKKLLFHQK

Consider `CC[N+]1(CC)CCC(=C(c2ccccc2)c2ccccc2)C1C` (configuration not stated), for which the Potency result in assay [1], in assay [2], in [3], in assay [4], in assay [5] and in assay [6] was “inactive” in each case. Besides, the Potency entry in assay [7], in assay [8], in [10], in assay [14], in assay [15] and in assay [18] was “inactive” each time. Moreover, the outcome in assay [9], in [11], in assay [12], in assay [13], in assay [16] and in assay [17] was inactive.
On to `C[N+](C)(C)CCOC(=O)CCC(=O)OCC[N+](C)(C)C`, for which the Potency entry in assay [1], in [2], in assay [3], in assay [4], in assay [5] and in assay [6] was “inactive” throughout. The Potency result in [7], in [8], in [10], in [14], in assay [15] and in [19] was “inactive” each time. For the same compound, the Potency result in assay [18] was “inactive”. In addition, the compound was called inactive in assay [9], in [11], in [12], in assay [13], in [16] and in assay [17].
`Cc1cc(C(=O)O)ccc1[N+](=O)[O-]`: the Potency entry in assay [1], in assay [2], in [3], in assay [4], in [5] and in assay [6] was “inactive” in each case. The Potency entry in assay [7], in [8], in assay [10], in assay [14], in [15] and in assay [19] was “inactive” in each case. For the same compound, the Potency result in assay [18] was “inactive”. Also, the outcome in [9], in assay [11], in assay [12], in [13], in assay [16] and in assay [17] was inactive.
`O=[N+]([O-])c1ccc(NCCO)c(OCCO)c1`: the Potency result in assay [1], in assay [2], in [3], in assay [5], in assay [6] and in [7] was “inactive” throughout. In addition, the Potency entry in assay [8], in [10], in assay [14], in [15], in assay [19] and in assay [18] was “inactive” each time. Moreover, in [20], the Potency result is “inactive”. In assay [4], the Potency is 61.2 µM (active). The call in assay [9], in assay [11], in [12], in assay [13], in [16] and in [17] was inactive.
Take `C[N+]1(CC2COC(c3ccccc3)(C3CCCCC3)O2)CCCCC1` (configuration not stated): the Potency entry in assay [1], in assay [2], in assay [3], in [4], in [5] and in assay [6] was “inactive” each time. Besides, the Potency result in [8], in [10], in [14], in [15] and in assay [18] was “inactive” each time. The compound was classed as inactive in [9], in assay [11], in assay [12], in assay [13] and in assay [17].
`O=C(OCCCCCCOC(=O)c1ccccc1)c1ccccc1`: the Potency entry in assay [1], in assay [2], in [3], in assay [4], in assay [5] and in assay [6] was “inactive” each time. Further, the Potency result in assay [7], in [8], in [14], in assay [15], in assay [18] and in assay [20] was “inactive” each time. Besides, the compound was called inactive in assay [9], in assay [11], in assay [12], in assay [13], in assay [16] and in assay [17].
Consider `O=C1OC(=O)C2C3C=CC(C3)C12` (configuration not stated), for which the Potency result in [1], in assay [2], in assay [3], in [4], in assay [5] and in assay [6] was “inactive” each time. In addition, the Potency entry in [7], in assay [8], in assay [10], in assay [14] and in assay [15] was “inactive” throughout. Further, the call in assay [9], in assay [11], in assay [12], in [13], in [16] and in assay [17] was inactive.
